Source: PubChem BioAssay (NCI)
Compounds without any hit were thinned out: in the full panel of roughly 83,000, 20% have a hit.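 Percent growth is the endpoint: 0 to 100 indicates growth inhibition (40 means 60% inhibition), 0 means no net growth, and negative values indicate cell death.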 Calls of active or inactive are those of the source. Rule for the calls: active = growth percent below 10; inactive = the rest.

Each molecule was assayed on SK-OV-3 ovarian (assay: NCI-60 one-dose screen, 48 h (100 = growth as untreated, 0 = no growth, -100 = all killed)). Settings: 10 µM.

| Compound | growth |
| --- | --- |
| CCN(CC)CCNc1ccc(CO)c2oc3cc(Cl)ccc3c(=O)c12 | 92.9% (inactive) |
| O=C(O)C(SC(C(=O)O)c1ccccc1)c1ccccc1 (stereo not given) | 99.7% (inactive) |
| COc1ccc(-c2nc3ccccn3c2-c2nnc(-c3cc(OC)c(OC)c(OC)c3)o2)cc1 | 44.3% (inactive) |
| N#Cc1c(C#N)c(SSc2c(C#N)c(C#N)c(N)n2-c2ccccc2)n(-c2ccccc2)c1N | 115% (inactive) |
| Cc1ccc(-c2nc(/C=C3/C(=O)N(C)c4ccc(F)cc43)c3ccccn23)cc1 | 105% (inactive) |
| CCN(CC)CCSCCCNc1c2ccc(Cl)cc2nc2ccc(OC)cc12 | -1.76% (active) |
| CN1CC[C@@H](c2c(O)cc(O)c3c(=O)cc(-c4ccccc4Cl)oc23)[C@@H](O)C1 | 47.6% (inactive) |
| NC1=NC(=O)C(c2ccccc2)(c2ccccc2)S1 | 105% (inactive) |
| CCc1ccc2c(c1)N(CCO)C1=C(C(=O)OC1)C2c1ccccc1 (stereo not given) | 94.9% (inactive) |
| Cc1cccc2c(NCCN(C)C)c3cccc(C(=O)NCCN(C)C)c3nc12 | 19.7% (inactive) |
| CCCN(CCC)CCC(O)c1cc2c(c3ccccc13)CCCC2 (stereo not given) | 90.1% (inactive) |
| COc1ccc2c(c1)/C(=C\c1c[nH]c3ccc(OC)cc13)C(=O)N2 | 52.8% (inactive) |
| Nc1ccn(C2CC(O)C(CO)O2)c(=O)n1 (stereo not given) | 105% (inactive) |
| COc1cccc(C2C3=C(COC3=O)N(CCO)c3cc(OC)ccc32)c1 (stereo not given) | 21.6% (inactive) |
| C=C(C(=O)c1ccccc1)C(NC(C)(C)C)c1ccccc1 (stereo not given) | 67.9% (inactive) |
